Test results: the supplement of paper PMC4022240
± gives the standard deviation.

Target: T1, HaloTag-ATRX ADD domain (163-292)
T1 chain: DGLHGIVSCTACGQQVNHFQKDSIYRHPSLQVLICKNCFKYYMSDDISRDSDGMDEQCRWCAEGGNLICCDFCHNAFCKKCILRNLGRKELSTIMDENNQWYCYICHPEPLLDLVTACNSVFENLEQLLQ
Assay: peptide microarray binding signal (635 nm), min-max normalized on array (fraction of array maximum); higher = stronger binding
Conditions: peptide region: Unmod H1 variant; binder concentration: 50 nM
How it was run: (§1)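 Arrays carried histone 13-mer peptide–cellulose conjugates printed in triplicate on nitrocellulose alongside a Cy3 tracer. After overnight blocking at 4°C, they were incubated for 1 h at 4°C with biotin-labelled HaloTag reader fusions (10 nM to 1 μM) plus streptavidin-Alexa Fluor 647, or with rabbit histone antibodies (1:10,000 to 1:2,000) plus anti-rabbit Alexa 647. Scanning on an Axon GenePix 4000B used 635 nm for signal and 532 nm for misprints. The binding signal reported is each triplicate's mean spot intensity after per-library min-max scaling.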

Binder | peptide microarray binding signal
SFRLAKSDEPKKS [Unmod H1 variant S F R L A K S D E P K K S] | 0.0196 ± 0.0052
TKKEIKKVATPKK [Unmod H1 variant T K K E I K K V A T P K K] | 0.0108 ± 0.00026
KPKATPVKKAKKK [Unmod H1 variant K P K A T P V K K A K K K] | 0.0137 ± 0.0012
PKKSVAFKKTKKE [Unmod H1 variant P K K S V A F K K T K K E] | 0.0103 ± 0.00015
KKAKKPKTVKAKP [Unmod H1 variant K K A K K P K T V K A K P] | 0.0134 ± 0.00092
AEKNRAGSSRQSI [Unmod H1 variant A E K N R A G S S R Q S I] | 0.0112 ± 0.00071
TENSTSAPAAKPK [Unmod H1 variant T E N S T S A P A A K P K] | 0.0132 ± 0.00019
SETVPPAPAASAA [Unmod H1 variant S E T V P P A P A A S A A] | 0.0132 ± 0.00014
RLVTTGVLKQTKG [Unmod H1 variant R L V T T G V L K Q T K G] | 0.0191 ± 0.00044
KAASKAPTKKPKA [Unmod H1 variant K A A S K A P T K K P K A] | 0.0142 ± 0.00045

Same assay, conditions: peptide region: Unmod H1 variant; binder concentration: 500 nM

Binder | peptide microarray binding signal
SFRLAKSDEPKKS [Unmod H1 variant S F R L A K S D E P K K S] | 0.0223 ± 0.001
TKKEIKKVATPKK [Unmod H1 variant T K K E I K K V A T P K K] | 0.00952 ± 0.00026
KPKATPVKKAKKK [Unmod H1 variant K P K A T P V K K A K K K] | 0.0124 ± 0.00028
PKKSVAFKKTKKE [Unmod H1 variant P K K S V A F K K T K K E] | 0.00867 ± 0.00023
KKAKKPKTVKAKP [Unmod H1 variant K K A K K P K T V K A K P] | 0.00981 ± 0.00033
AEKNRAGSSRQSI [Unmod H1 variant A E K N R A G S S R Q S I] | 0.0179 ± 0.0034
TENSTSAPAAKPK [Unmod H1 variant T E N S T S A P A A K P K] | 0.0173 ± 0.002
SETVPPAPAASAA [Unmod H1 variant S E T V P P A P A A S A A] | 0.00691 ± 0.00014
RLVTTGVLKQTKG [Unmod H1 variant R L V T T G V L K Q T K G] | 0.035 ± 0.0031
KAASKAPTKKPKA [Unmod H1 variant K A A S K A P T K K P K A] | 0.0141 ± 0.00028

target: HaloTag-ING2 PHD (mouse Ing2 200-280); assay: as above; conditions: peptide region: Unmod H1 variant; binder concentration: 10 nM
How it was run: as §1

Binder | peptide microarray binding signal
SFRLAKSDEPKKS [Unmod H1 variant S F R L A K S D E P K K S] | 0.00448 ± 0.00019
TKKEIKKVATPKK [Unmod H1 variant T K K E I K K V A T P K K] | 0.00185 ± 3.8e-05
KPKATPVKKAKKK [Unmod H1 variant K P K A T P V K K A K K K] | 0.00209 ± 5.3e-05
PKKSVAFKKTKKE [Unmod H1 variant P K K S V A F K K T K K E] | 0.00203 ± 5.4e-05
KKAKKPKTVKAKP [Unmod H1 variant K K A K K P K T V K A K P] | 0.00215 ± 4.5e-05
AEKNRAGSSRQSI [Unmod H1 variant A E K N R A G S S R Q S I] | 0.00495 ± 0.00025
TENSTSAPAAKPK [Unmod H1 variant T E N S T S A P A A K P K] | 0.005132 ± 2.5e-05
SETVPPAPAASAA [Unmod H1 variant S E T V P P A P A A S A A] | 0.00448 ± 6.1e-05
RLVTTGVLKQTKG [Unmod H1 variant R L V T T G V L K Q T K G] | 0.0205 ± 0.0038
KAASKAPTKKPKA [Unmod H1 variant K A A S K A P T K K P K A] | 0.00257 ± 0.00013

same assay, conditions: peptide region: Unmod H1 variant; binder concentration: 100 nM

Binder | peptide microarray binding signal
SFRLAKSDEPKKS [Unmod H1 variant S F R L A K S D E P K K S] | 0.0192 ± 0.0084
TKKEIKKVATPKK [Unmod H1 variant T K K E I K K V A T P K K] | 0.00482 ± 0.0004
KPKATPVKKAKKK [Unmod H1 variant K P K A T P V K K A K K K] | 0.00319 ± 0.00028
PKKSVAFKKTKKE [Unmod H1 variant P K K S V A F K K T K K E] | 0.00298 ± 7.3e-05
KKAKKPKTVKAKP [Unmod H1 variant K K A K K P K T V K A K P] | 0.00645 ± 0.00057
AEKNRAGSSRQSI [Unmod H1 variant A E K N R A G S S R Q S I] | 0.00943 ± 0.0026
TENSTSAPAAKPK [Unmod H1 variant T E N S T S A P A A K P K] | 0.00694 ± 0.00038
SETVPPAPAASAA [Unmod H1 variant S E T V P P A P A A S A A] | 0.00446 ± 0.00013
RLVTTGVLKQTKG [Unmod H1 variant R L V T T G V L K Q T K G] | 0.0395 ± 0.0068
KAASKAPTKKPKA [Unmod H1 variant K A A S K A P T K K P K A] | 0.019 ± 0.0066

target: anti-H3K4me3 antibody ab8580; assay: as above; conditions: peptide region: Unmod H1 variant; binder concentration: 1:2,000 dilution
How it was run: as §1

Binder | peptide microarray binding signal
SFRLAKSDEPKKS [Unmod H1 variant S F R L A K S D E P K K S] | 0.001 ± 0.00013
TKKEIKKVATPKK [Unmod H1 variant T K K E I K K V A T P K K] | 0.000604 ± 3e-05
KPKATPVKKAKKK [Unmod H1 variant K P K A T P V K K A K K K] | 0.000547 ± 2.7e-05
PKKSVAFKKTKKE [Unmod H1 variant P K K S V A F K K T K K E] | 0.000321 ± 6.7e-06
KKAKKPKTVKAKP [Unmod H1 variant K K A K K P K T V K A K P] | 0.000642 ± 1.6e-05
AEKNRAGSSRQSI [Unmod H1 variant A E K N R A G S S R Q S I] | 0.000453 ± 4.1e-05
TENSTSAPAAKPK [Unmod H1 variant T E N S T S A P A A K P K] | 0.000906 ± 4.9e-05
SETVPPAPAASAA [Unmod H1 variant S E T V P P A P A A S A A] | 0.00151 ± 2.3e-05
RLVTTGVLKQTKG [Unmod H1 variant R L V T T G V L K Q T K G] | 0.00321 ± 0.00047
KAASKAPTKKPKA [Unmod H1 variant K A A S K A P T K K P K A] | 0.000963 ± 1.4e-05

same assay, conditions: peptide region: Unmod H1 variant; binder concentration: 1:10,000 dilution

Binder | peptide microarray binding signal
SFRLAKSDEPKKS [Unmod H1 variant S F R L A K S D E P K K S] | 0.00154 ± 9.8e-05
TKKEIKKVATPKK [Unmod H1 variant T K K E I K K V A T P K K] | 0.000628 ± 6.7e-06
KPKATPVKKAKKK [Unmod H1 variant K P K A T P V K K A K K K] | 0.00126 ± 2.2e-05
PKKSVAFKKTKKE [Unmod H1 variant P K K S V A F K K T K K E] | 0.000628 ± 6.7e-06
KKAKKPKTVKAKP [Unmod H1 variant K K A K K P K T V K A K P] | 0.000628 ± 6.7e-06
AEKNRAGSSRQSI [Unmod H1 variant A E K N R A G S S R Q S I] | 0.000913 ± 1.6e-05
TENSTSAPAAKPK [Unmod H1 variant T E N S T S A P A A K P K] | 0.00188 ± 3.5e-05
SETVPPAPAASAA [Unmod H1 variant S E T V P P A P A A S A A] | 0.00223 ± 4e-05
RLVTTGVLKQTKG [Unmod H1 variant R L V T T G V L K Q T K G] | 0.00348 ± 4.9e-05
KAASKAPTKKPKA [Unmod H1 variant K A A S K A P T K K P K A] | 0.001027 ± 1e-05

target: anti-H3K9me3 antibody ab8898; assay: as above; conditions: peptide region: Unmod H1 variant; binder concentration: 1:2,000 dilution
How it was run: as §1

Binder | peptide microarray binding signal
SFRLAKSDEPKKS [Unmod H1 variant S F R L A K S D E P K K S] | 0.000785 ± 0.00015
TKKEIKKVATPKK [Unmod H1 variant T K K E I K K V A T P K K] | 0.000121 ± 1.3e-06
KPKATPVKKAKKK [Unmod H1 variant K P K A T P V K K A K K K] | 0.0008 ± 0.00013
PKKSVAFKKTKKE [Unmod H1 variant P K K S V A F K K T K K E] | 0.000423 ± 4.2e-05
KKAKKPKTVKAKP [Unmod H1 variant K K A K K P K T V K A K P] | 0.000151 ± 1.6e-06
AEKNRAGSSRQSI [Unmod H1 variant A E K N R A G S S R Q S I] | 0.000544 ± 1.5e-05
TENSTSAPAAKPK [Unmod H1 variant T E N S T S A P A A K P K] | 0.00136 ± 1.7e-05
SETVPPAPAASAA [Unmod H1 variant S E T V P P A P A A S A A] | 0.000891 ± 7.7e-05
RLVTTGVLKQTKG [Unmod H1 variant R L V T T G V L K Q T K G] | 0.00151 ± 8.2e-05
KAASKAPTKKPKA [Unmod H1 variant K A A S K A P T K K P K A] | 0.000257 ± 5.3e-06

same assay, conditions: peptide region: Unmod H1 variant; binder concentration: 1:10,000 dilution

Binder | peptide microarray binding signal
SFRLAKSDEPKKS [Unmod H1 variant S F R L A K S D E P K K S] | 0.000923 ± 9.6e-06
TKKEIKKVATPKK [Unmod H1 variant T K K E I K K V A T P K K] | 0.000519 ± 5.6e-06
KPKATPVKKAKKK [Unmod H1 variant K P K A T P V K K A K K K] | 0.000634 ± 1.2e-05
PKKSVAFKKTKKE [Unmod H1 variant P K K S V A F K K T K K E] | 0.000519 ± 5.6e-06
KKAKKPKTVKAKP [Unmod H1 variant K K A K K P K T V K A K P] | 0.000634 ± 1.2e-05
AEKNRAGSSRQSI [Unmod H1 variant A E K N R A G S S R Q S I] | 0.00219 ± 0.00045
TENSTSAPAAKPK [Unmod H1 variant T E N S T S A P A A K P K] | 0.0015 ± 2.5e-05
SETVPPAPAASAA [Unmod H1 variant S E T V P P A P A A S A A] | 0.00115 ± 2e-05
RLVTTGVLKQTKG [Unmod H1 variant R L V T T G V L K Q T K G] | 0.001903 ± 1.8e-05
KAASKAPTKKPKA [Unmod H1 variant K A A S K A P T K K P K A] | 0.000807 ± 1.5e-05
